Survival data for 29 molecules are collected here from PubChem BioAssay AID463173 (ICCB-Longwood Screening Facility, Harvard Medical School, 2010).

The structures appear in SMILES notation. Out of some 52,000 compounds screened, about 4,300 (8.3%) were called active. For the sample, actives were picked, then their nearest neighbours and some compounds at random. A number with no mark means an inactive call. Rule as the data show it: active = survival mostly below about 52% (no sharp cut-off); inactive = mostly above about 56%.

The assay deals with DeltatarO mutant. Description: S. aureus survival, RN4220 and DeltatarO strains – OD600, teichoic acid synthesis inhibitors, primary screen (AID 463173). The conditions noted are these: S. aureus RN4220 wild type/DeltatarO growth, OD600, 18 h, hits give low values, concentration not given here.
Regarding `Cc1[nH]c2c(C)cccc2c1CCN`, the survival was 37% (active).

As for `Cc1cccc(C)c1OCC(=O)Nc1ccc(Cl)cc1C(=O)c1ccccc1`, the survival is 17% (active).

Take `COc1ccc(Br)cc1C1SCC(=O)Nc2c1c(C)nn2-c1ccccc1C` (centres undefined): the survival was 43%.

For the molecule `COc1ccc(-c2nc(CN3C(=O)CN=C(c4ccccc4Cl)c4cc(Cl)ccc43)c(C)o2)cc1OC`, the survival is 63%.

For the molecule `COc1ccc(C(=O)Nc2ccc(Cl)cc2C(=O)c2ccccc2)c(OC)c1`, the survival is 2% (active).

In the case of `Cc1cccc(Cn2cccc(C(=O)Nc3cc(C)on3)c2=O)c1`, the survival was 73%.

As for `COc1ccc(N=C2SCCCN2C)cc1`, the survival was 99%.

Consider `Cc1ccc(-n2c(/C=C/c3ccccc3)nc3ccccc3c2=O)cc1C`, for which the survival was 78%.

With `COc1ccccc1C1SCC(=O)Nc2c1c(C)nn2-c1cccc(C)c1` (centres undefined), the survival was -1% (active).

Turning to `Nc1c(C(=O)Nc2ccc(F)c(Cl)c2)sc2nc3c(cc12)N1CCC3CC1`, the survival was 65%.

`Cc1oc(-c2ccccc2Cl)nc1CN1C(=O)CN=C(c2ccccc2)c2cc(Cl)ccc21`: the survival was 77%.

In the case of `COc1ccccc1NC(=O)N(Cc1ccc2c(c1)OCO2)C1CCN(Cc2ccccc2)CC1`, the survival was 88%.

Consider `O=C(COc1ccccc1[N+](=O)[O-])N1CCN(CCc2ccncc2)CC1`, for which the survival is 90%.

On to `Cc1ccc(NC(=O)Cn2cc(C(=O)c3ccccc3)c3ccccc32)cc1`, for which the survival is 122%.

As for `CC(C)C(=O)N1N=C(c2cccnc2)CC1(O)C(F)(F)F` (centres undefined), the survival is 66%.

With `CNC(=O)Oc1c(Cl)cc(Cl)cc1Cl`, the survival was 96%.

In the case of `Cc1cccc(-n2c(/C=C/c3ccccc3O)nc3ccccc3c2=O)c1`, the survival is 0% (active).

As to `O=S1(=O)N(Cc2ccccc2)CCCN1Cc1ccc(F)cc1Cl`, the survival is 87%.

`CC1(C)CC(NC(=O)CN2CCCC2=O)CC(C)(C)N1`: the survival was 79%.

As to `Cc1c(C(c2ccc(Br)cc2)c2c(O)c3ccccc3oc2=O)c(=O)n(-c2ccccc2)n1C` (centres undefined), the survival is 49% (active).

For the molecule `COC1=CC23CCN(C)C(Cc4ccc(OC)c(O)c42)C3=CC1=O` (centres undefined), the survival is 84%.

Consider `CC(C)OC12Oc3ccccc3C=C1N1CCC2CC1` (centres undefined), for which the survival was 80%.

As to `COC(=O)CC1=C(C(=O)OC)C2(C(=O)Nc3ccc(F)cc32)C(C#N)=C(N)O1` (centres undefined), the survival was 65%.

With `CCC(C)c1c(O)[nH]c(=S)[nH]c1=O` (centres undefined), the survival was 82%.

For `Cc1cc(C)cc(OCC(=O)Nc2ccc(Cl)cc2C(=O)c2ccccc2)c1`, the survival is 82%.

Take `CCOC(=O)c1ccc(NC(=O)c2cccn(Cc3ccccc3F)c2=O)cc1`: the survival is 86%.

`O=C(COc1cccc(Cl)c1)N1CCN(CCc2ccncc2)CC1`: the survival is 47% (active).

With `Cc1cccc(-n2c(/C=C/c3cccc4ccccc34)nc3ccccc3c2=O)c1`, the survival was 94%.

Consider `CCC(C(=O)Nc1ccccc1F)N1C(=O)CN=C(c2ccccc2)c2ccccc21` (centres undefined), for which the survival was 84%.
